SRC1 TRFRET art: TR-FRET artefact, counter-screen to PPARgamma/SRC-1 agonist assay | TR-FRET detection artefact counter-screen, emission ratio; stronger effect = higher value | TR-FRET ratio at 8 µM | actives 0.34% (n = 99,000); in the data active = TR-FRET ratio above about 2300
PPARg SRC-2 ag: agonists of SRC-2 recruitment by human PPARgamma. PPARgamma LBD-SRC-2 recruitment, biochemical. activation, % at 8 µM. AID 1032. actives 0.34% (n = 200,000)
Target sequence (P37231 whole entry, looked up, the tested form may be a part): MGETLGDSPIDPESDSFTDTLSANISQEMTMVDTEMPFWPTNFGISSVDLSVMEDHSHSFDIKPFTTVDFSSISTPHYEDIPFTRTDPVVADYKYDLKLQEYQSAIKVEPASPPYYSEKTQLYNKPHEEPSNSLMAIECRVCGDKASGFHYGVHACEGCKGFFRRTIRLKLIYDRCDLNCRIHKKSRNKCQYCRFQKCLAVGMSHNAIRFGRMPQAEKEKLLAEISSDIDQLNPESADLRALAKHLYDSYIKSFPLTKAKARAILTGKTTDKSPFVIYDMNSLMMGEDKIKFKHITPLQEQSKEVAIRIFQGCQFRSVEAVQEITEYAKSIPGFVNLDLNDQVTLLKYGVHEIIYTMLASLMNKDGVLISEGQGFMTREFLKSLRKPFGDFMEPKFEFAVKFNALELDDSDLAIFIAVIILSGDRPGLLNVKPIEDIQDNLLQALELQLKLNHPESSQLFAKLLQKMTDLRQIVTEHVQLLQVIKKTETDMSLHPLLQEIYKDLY
PPARg SRC1 recr: PPARgamma-driven SRC-1 recruitment agonism; AID 631; PPARgamma-SRC-1 coactivator recruitment biochemical assay; actives 0.41% (n = 200,000); P37231; activation, % at 8 µM; in the data active = activation above about 19%
SRC3 TRFRET art: TR-FRET artefact, counter-screen to PPARgamma/SRC-3 agonist assay; PPARgamma/SRC-3 format; stronger effect = higher value; TR-FRET ratio at 8 µM; actives 0.39% (n = 99,000); AID 1048; in the data active = TR-FRET ratio above about 2000
SRC2 TRFRET art: flags TR-FRET format artefacts in PPARgamma SRC-2 recruitment agonist screen. TR-FRET artefact counter-screen; stronger effect = higher value. TR-FRET ratio at 8 µM. actives 0.4% (n = 200,000); in the data active = TR-FRET ratio above about 2000
PPARg SRC3 recr: promotes SRC-3 coactivator recruitment by human PPARgamma; biochemical PPARgamma/SRC-3 coactivator recruitment assay; AID 731; actives 0.26% (n = 200,000); P37231; activation, % at 8 µM; in the data active = activation above about 23%
PPARg SRC2 ag: human PPARgamma SRC-2 recruitment agonism, confirmation | shares compounds with PPARg SRC3 recr | biochemical SRC-2 recruitment by PPARgamma | activation, % at 8 µM | actives 52% (n = 790)
PPARg SRC1 conf: confirmation of agonists of SRC-1 recruitment by human PPARgamma; shares compounds with PPARg SRC3 recr; PPARgamma–SRC-1 coactivator recruitment biochemical assay; activation, % at 8 µM; actives 43% (n = 790); AID 1300; in the data active = activation above about 20%
PPARg SRC3 conf: confirmation of agonists of SRC-3 recruitment by human PPARgamma. shares compounds with PPARg SRC3 recr. biochemical PPARgamma-SRC-3 coactivator recruitment, agonist mode. activation, % at 8 µM. actives 29% (n = 790). AID 1301; in the data active = activation above about 24%
Of the large screens only hits and unclear results are named; the others gave an inactive call (follow-up assays come after a bar, where shown). The list is not random: actives were taken first. Their share in the collection is about 0.84%. Cut-off read from the data, not from the text of the source, unless noted: active = activation above about 22%; inactive = the rest.

Cc1cc(-c2cccc(Br)c2)c(C#N)c(N)n1	SRC1 TRFRET art 2711, PPARg SRC-2 ag 25, PPARg SRC1 recr 22 | PPARg SRC2 ag inactive | PPARg SRC1 conf inactive | PPARg SRC3 conf inactive
CCc1nnc(NC(=O)C(CC)c2ccccc2)s1 (stereo not drawn)	none
O=c1c2oc3ccccc3c2[nH]c(=S)n1-c1ccc(F)cc1	SRC1 TRFRET art 2641, PPARg SRC-2 ag 26.0, SRC3 TRFRET art 2296, SRC2 TRFRET art 2177 | PPARg SRC2 ag inactive | PPARg SRC1 conf inactive | PPARg SRC3 conf inactive
COc1ccc(C2CC(c3ccccc3)=NN2C(=O)COC(=O)c2cnc(Cl)c(Cl)c2)cc1 (stereo not drawn)	none
CCOC(=O)CCN(Cc1sccc1C)S(=O)(=O)c1ccc(F)cc1	none (no result: SRC1 TRFRET art, SRC3 TRFRET art)
CSc1nc2sc3c(c2c2nnnn12)CCCC3	PPARg SRC1 recr 44.9, SRC2 TRFRET art 2081, PPARg SRC3 recr 69.7 (no result: SRC1 TRFRET art, SRC3 TRFRET art) | PPARg SRC2 ag 50.1 | PPARg SRC1 conf 39.5 | PPARg SRC3 conf 25.9
CCOc1ccc(NC(=S)C(C#N)=C2N(C)c3ccccc3N2C)cc1	PPARg SRC1 recr 23 | PPARg SRC2 ag inactive | PPARg SRC1 conf inactive | PPARg SRC3 conf inactive
C#CCOCCOCCOCCNc1nc(N2CCN(C(=O)Cn3cc(CC(C)O)nn3)CC2)nc(N2CCN(C(=O)[C@H](C)n3cc(CCCN=C(N)N)nn3)CC2)n1 (stereo partly drawn)	none
Cc1ccc(C(=O)NNC(=O)CCN2C(=O)C3CCCCC3C2=O)cc1 (stereo not drawn)	none
COc1ccc2cc(C#N)c(SCC(=O)NNC(=O)Cc3ccccc3)nc2c1	PPARg SRC-2 ag 49, PPARg SRC1 recr 32, SRC2 TRFRET art 2781 (no result: SRC1 TRFRET art, SRC3 TRFRET art) | PPARg SRC2 ag 54 | PPARg SRC1 conf 42 | PPARg SRC3 conf 37
O=C(O)CSc1ncnc2c1oc1ccccc12	PPARg SRC-2 ag 26, PPARg SRC1 recr 19 (no result: SRC1 TRFRET art, SRC3 TRFRET art) | PPARg SRC2 ag inactive | PPARg SRC1 conf inactive | PPARg SRC3 conf inactive
O=S(=O)(Cc1ccc(Cl)cc1)c1ccccc1-c1nnc(-c2ccccc2)o1	PPARg SRC-2 ag 26, SRC2 TRFRET art 2006 (no result: SRC1 TRFRET art, SRC3 TRFRET art) | PPARg SRC2 ag inactive | PPARg SRC1 conf inactive | PPARg SRC3 conf inactive
Cc1nn(Cc2ccccc2Cl)c(C)c1C(=O)NCCN1C(=O)S/C(=C\c2ccccc2)C1=O	PPARg SRC1 recr 23.2, PPARg SRC3 recr 22.9 | PPARg SRC2 ag inactive | PPARg SRC1 conf 21.8 | PPARg SRC3 conf inactive
Cc1nc2ncccn2c1-c1csc(Nc2ccc(N(C)C)cc2)n1	PPARg SRC-2 ag 23.9 | PPARg SRC2 ag inactive | PPARg SRC1 conf inactive | PPARg SRC3 conf inactive
COc1cc(/C=C(\C#N)C(=O)Nc2ccccc2C(=O)O)cc(Cl)c1OC	PPARg SRC1 recr 31, PPARg SRC3 recr 49 | PPARg SRC2 ag 33 | PPARg SRC1 conf 51 | PPARg SRC3 conf 46
CCCn1c(CCc2ccccc2)n[nH]c1=S	none
COc1ccc(/C(N)=N/O)c(OC)c1	none
CCOC(=O)c1sc(C)c2c1NC(C)(c1cccs1)NC2=O (stereo not drawn)	PPARg SRC3 recr 26 (no result: SRC1 TRFRET art, SRC3 TRFRET art) | PPARg SRC2 ag inactive | PPARg SRC1 conf inactive | PPARg SRC3 conf inactive
Cc1[nH]nc2c1C(c1ccsc1C)C(C#N)=C(N)O2 (stereo not drawn)	none (no result: SRC1 TRFRET art, SRC3 TRFRET art)
Cc1ccc(-n2c(=S)[nH]c3c(oc4ccccc43)c2=O)cc1C	none
Cc1sc2nc(COC(=O)c3cccc(S(=O)(=O)N(C)c4ccccc4)c3)[nH]c(=O)c2c1C	none
O=C(O)C1=C[C@@H](c2csc3ccccc23)C[C@@H](OCc2ccc(CO)cc2)O1	none
O=C(CCCCCn1c(=S)[nH]c2cc3c(cc2c1=O)OCO3)N1CCN(C(=O)c2ccco2)CC1	PPARg SRC-2 ag 32, PPARg SRC3 recr 26 (no result: SRC1 TRFRET art, SRC3 TRFRET art) | PPARg SRC2 ag inactive | PPARg SRC1 conf inactive | PPARg SRC3 conf inactive
CCOC(=O)c1c(NC(=O)COc2ncnc3ccccc23)sc(C(C)=O)c1C	PPARg SRC-2 ag 25 | PPARg SRC2 ag inactive | PPARg SRC1 conf inactive | PPARg SRC3 conf inactive
Cc1ccc(NCCNc2ccc(C)cc2)cc1	none (no result: SRC1 TRFRET art, SRC3 TRFRET art)

Source: PubChem BioAssay
